Assay outcomes from PubChem BioAssay.
S2 tox: cell viability loss in ATXN counter-screen. S2 cells (HEK-293 line with an ATXN2-luciferase reporter) viability, CellTiter-Fluor protease fluorescence, 24 h. Potency, µM (series often up to 56.7 µM), most hits filed as cytotoxic. 400,000 tested, 0.49% active; also: nearly all actives have a fitted effect of over 40% in size
TGFb SMAD3 inh: inhibitors of TGF-b signaling; HepG2 CAGA-GFP TGF-b/SMAD3 reporter, GFP fluorescence, 18 h; TGF-beta stimulated, 500 pg/mL final; Potency, µM (top dose mostly 46.1 µM), for inactives: at the top dose activity, negative = inhibition, most hits filed as inhibitors; 410,000 tested, 1.2% active; AID 588855; also: % is scaled to controls: 0 for no effect and ±100 for the full control effect; nearly all actives have a fitted effect of over 65% in size
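Smad-responsive CAGA-GFP expression was quantified in HEPG2 cells exposed to compounds and 500 pg/mL final TGF-beta for 18 h at 37 degrees C; unstimulated wells defined full inhibition.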
HepG2 tox-1: HepG2 cytotoxicity, counter-screen for TGF-b inhibitors; HepG2 CAGA-GFP viability, ATP luminescence, 18 h; Potency, µM (doses to about 46.1 µM), inactives show at the top dose activity change, negative = cytotoxicity, hits mostly cytotoxic; 410,000 tested, 0.76% active
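CellTiter-Glo luminescence gave cytotoxicity after 18 hours at 37 degrees C. The cells were HepG2 CAGA-GFP in 1% FBS DMEM, stimulated with 500 pg/mL TGF-beta after compound addition. %Activity was normalised to no-cell wells (complete cell-killing) and DMSO (no toxicity), and curves were fitted and classified.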
ATXN2 expr inh: inhibitors of ATXN2 expression; Potency, µM (top dose mostly 57 µM), without a hit: at the top dose activity change, negative = inhibition, usual class: inhibitors; 360,000 tested, 0.72% active; HEK-293 ATXN2-luciferase reporter, luminescence, 24 h; AID 1745845; also: % is scaled to controls: 0 for no effect and ±100 for the full control effect; nearly all actives have a fitted effect of over 55% in size
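qHTS (up to 57 uM final) was run with 24 h compound exposure of reporter cells at 37 °C. Each well was multiplexed: SteadyGlo luminescence measured ATXN2-luciferase expression after a fluorogenic Gly-Phe-AFC viability readout (25 uM final).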
Apoferritin bind: candidate novel general anesthetic via apoferritin binding. P02791. 350,000 tested, 0.074% active. Potency, µM (series often up to 77.5 µM), for inactives: at the highest dose activity change, negative = displacement, usual class: inhibitors. AID 485281. apoferritin/1-aminoanthracene competitive binding, fluorescence; also: % is scaled to controls: 0 for no effect and ±100 for the full control effect; nearly all actives have a fitted effect of over 20% in size
Target sequence (P02791 2-175 limits assumed): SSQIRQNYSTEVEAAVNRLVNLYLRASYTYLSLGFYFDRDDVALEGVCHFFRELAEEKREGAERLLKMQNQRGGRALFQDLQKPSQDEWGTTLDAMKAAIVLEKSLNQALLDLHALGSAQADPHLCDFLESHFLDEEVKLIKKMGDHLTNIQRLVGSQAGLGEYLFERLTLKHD
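Concentration-response curves derived by four-parameter Hill fitting of normalized fluorescence, where compounds displaced 1-AMA from 10 uM horse apoferritin following a brief 10 min room-temperature incubation; propofol titration acted as positive control.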
TGFb confirm: TGF-b pathway inhibition, cherry-pick retest | shares compounds with TGFb SMAD3 inh | Potency, µM (titrated, usually from 46.1 µM), without a hit: at the highest dose activity, negative = inhibition, most hits filed as inhibitors | 1,600 tested, 63% active | HepG2 CAGA-GFP TGF-b reporter, GFP fluorescence, 18 h; cells stimulated with TGF-beta, 500 pg/mL; also: % is scaled to controls: 0 for no effect and ±100 for the full control effect; nearly all actives have a fitted effect of over 65% in size
HepG2 tox-2: counter-screen for TGF-b inhibitors: cytotoxicity in HepG2 cells; shares compounds with TGFb SMAD3 inh; HepG2 CAGA-GFP viability, ATP luminescence, 18 h; cells stimulated with TGF-beta, 500 pg/mL; Potency, µM (highest dose often 46.1 µM), without a hit: at the highest dose activity, negative = cytotoxicity, usual class: inhibitors; 1,600 tested, 27% active; AID 720535; also: % is scaled to controls: 0 for no effect and ±100 for the full control effect; nearly all actives have a fitted effect of over 70% in size
CCL64 TGFb inh: blocks TGF-b signaling in CCL64 reporter cells; shares compounds with TGFb SMAD3 inh; CCL64 CAGA-GFP reporter, TGF-b stimulated, GFP fluorescence, 18 h; Potency, µM (series often up to 46.1 µM), without a hit: top-dose activity, negative = inhibition, most hits filed as inhibitors; 1,600 tested, 41% active; also: nearly all actives have a fitted effect of over 65% in size
COP TGFb inh: TGF-b inhibition validated with COP promoter. shares compounds with TGFb SMAD3 inh. HepG2 COP-GFP TGF-b reporter, GFP fluorescence, 18 h; cells stimulated by added recombinant TGF-beta. Potency, µM (top dose mostly 46.1 µM), for the others: at the highest dose activity, negative = inhibition, most hits filed as inhibitors. 1,600 tested, 3% active. AID 720537; also: nearly all actives have a fitted effect of over 70% in size
* marks the source's active call; other numbers are inactive results; [ ] = dose if it differs, or a comment. Rows were chosen to be rich in hits. Some 2.4% of all compounds tested hit in one or more screens of this group. Calls follow the shape of the dose curve; as a rule, active = well fitted curve in the direction sought with a large enough effect; inconclusive = small, poorly fitted or top-dose-only effect, or another doubt; inactive = no such curve, though single readings can be large; an effect the other way counts as inactive or inconclusive. Potency is read from the fitted curve at half-maximal effect.

Screening O=Cc1cn(Cc2ccc([N+](=O)[O-])cc2)c2ccccc12 returned S2 tox inactive, TGFb SMAD3 inh 2.2µM*, HepG2 tox-1 -3%, ATXN2 expr inh inconclusive and Apoferritin bind -3%.
`O=c1c2ccccc2nc(/C=C/c2ccccc2)n1-c1ccc(O)cc1` gave S2 tox inconclusive, TGFb SMAD3 inh inconclusive, HepG2 tox-1 -28%, ATXN2 expr inh -37% and Apoferritin bind -8%.
`O=C(Nc1ccc(Cl)cc1)Nc1ccc(Cl)c(Cl)c1` gave S2 tox inconclusive, TGFb SMAD3 inh 3.2µM*, HepG2 tox-1 -21%, ATXN2 expr inh inconclusive, TGFb confirm inconclusive, HepG2 tox-2 21µM*, CCL64 TGFb inh 5.2µM* and COP TGFb inh 94%.
N[C@]1(C(=O)O)CC[C@@H](C(=O)O)C1 (racemic) was read as Apoferritin bind -20%.
`Clc1cccc(N2Cc3cc(-c4ccccc4)ccc3-n3nncc3C2)c1` gave TGFb SMAD3 inh 7.9µM*, HepG2 tox-1 8.9µM*, ATXN2 expr inh 22µM*, TGFb confirm 21µM*, HepG2 tox-2 inconclusive, CCL64 TGFb inh 6.5µM* and COP TGFb inh 32%.
For COc1cc(O)c2c(c1)/C=C/C[C@H](O)[C@H](O)C(=O)CCC[C@H](C)OC2=O the results were S2 tox inactive, TGFb SMAD3 inh 2µM*, HepG2 tox-1 -5%, ATXN2 expr inh 2%, TGFb confirm 8.2µM*, HepG2 tox-2 -12%, CCL64 TGFb inh 7.3µM* and COP TGFb inh inconclusive.
For Fc1cccc(-c2ccc3c(c2)CN(C(=S)NCCc2ccccc2)Cc2cnnn2-3)c1 the results were S2 tox inactive, TGFb SMAD3 inh 11µM*, HepG2 tox-1 -1%, ATXN2 expr inh -31%, TGFb confirm inconclusive, HepG2 tox-2 -29%, CCL64 TGFb inh inconclusive and COP TGFb inh -7%.
For CC(C)[C@H]1C(=O)N[C@H](CO)Cc2c[nH]c3cccc(c23)N1C the results were ATXN2 expr inh -1%.
Screening Nc1ccccc1C(=O)OCC(O)CO (stereo unspecified) returned S2 tox inactive and ATXN2 expr inh 7%.
Screening CC(=O)OCC1=C(C(=O)O)N2C(=O)[C@@H](N)[C@H]2SC1 returned S2 tox inactive and ATXN2 expr inh 0%[25.6 µM].
Screening O=[N+]([O-])c1oc2ccc3ccccc3c2c1CCO returned S2 tox inconclusive, TGFb SMAD3 inh 4.5µM*, HepG2 tox-1 4%, ATXN2 expr inh inconclusive, TGFb confirm 0.82µM*, HepG2 tox-2 1.2µM*, CCL64 TGFb inh inconclusive and COP TGFb inh 7%.
